# Data: PubChem BioAssay
# What was measured:
# [1] = target: Tumor necrosis factor receptor superfamily member 10B (Homo sapiens) (UniProt O14763); assay: caspase-8 TRAIL sensitization, hit retest, confirmation, cell-based, NB7+caspase-8, with/without TRAIL, luminescence panel (AID 651596); details: NB7 neuroblastoma + caspase-8, TRAIL sensitization, luminescence viability, with TRAIL, mean of runs, at 10 µM, stronger effect = higher value
# [2] = as above; details: NB7 neuroblastoma + caspase-8, without TRAIL, luminescence viability, without TRAIL, mean of runs, at 10 µM
# Tumor necrosis factor receptor superfamily member 10B (Homo sapiens), sequence (O14763 whole entry, looked up): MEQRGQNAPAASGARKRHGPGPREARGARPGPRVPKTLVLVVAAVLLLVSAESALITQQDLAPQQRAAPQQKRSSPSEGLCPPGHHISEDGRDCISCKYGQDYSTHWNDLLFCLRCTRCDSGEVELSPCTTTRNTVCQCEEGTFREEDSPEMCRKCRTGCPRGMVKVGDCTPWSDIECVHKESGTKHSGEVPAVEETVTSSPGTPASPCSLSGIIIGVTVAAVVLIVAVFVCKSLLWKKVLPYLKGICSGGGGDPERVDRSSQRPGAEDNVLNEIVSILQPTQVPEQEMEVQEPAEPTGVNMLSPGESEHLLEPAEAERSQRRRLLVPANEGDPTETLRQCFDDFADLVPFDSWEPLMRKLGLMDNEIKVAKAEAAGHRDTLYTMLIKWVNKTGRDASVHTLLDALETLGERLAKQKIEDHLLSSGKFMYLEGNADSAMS
Compound,activity [1] [%],activity [2] [%]
Cc1ccc(-c2cn3c(=O)cc(C)[nH]c3n2)cc1,80.5,79.5
O=C(Nc1ccccn1)c1onc2c1CCCC2,78.8,78.2
CCOC(=O)/C(=C/c1ccc(OC(F)F)cc1)C1=Nn2c(nnc2-c2ccc(Cl)cc2)SC1,98.8,97.1
COc1ccc(C(=O)Nc2ccc3[nH]ccc3c2)cc1,95.1,95.3
CNc1ncnc(Sc2nc(N)nc3nc[nH]c23)c1[N+](=O)[O-],72,77.6
COc1cc2nc(N3CCNCC3)nc(N)c2cc1OC,27.5,0.125
Oc1ccccc1-c1cc(-c2ccccc2)no1,46.3,37.7
O=c1c2[nH]c3ccccc3c2ncn1C1CCCCC1,75.2,74.8
Cc1ccc(Nc2nc(N)c3ccccc3n2)cc1C,83,78
O=C(Nc1nc2ccccc2s1)c1ccc(OCC2CCCO2)cc1 (centres undefined),73.5,67
NC1=NC[C@H](CC2CCCCC2)N1CCc1cc(C(F)(F)F)cc(C(F)(F)F)c1,40.9,80
CCOc1ccc2nc(NC(=O)CN3CCC(n4nnc5cc(C(F)(F)F)ccc54)CC3)sc2c1,69,66.9
COc1cc(C(=O)Nc2nc3ccccc3[nH]2)ccc1OC(F)F,78.9,69.4
CC(C)(C)OC(=O)NCc1ccc(NC(=O)c2nc[nH]c2C(=O)NCCCCNC(=O)c2[nH]cnc2C(=O)Nc2ccc(CNC(=O)OC(C)(C)C)cc2)cc1,95.1,96.2
Cc1ccc2nc(-c3ccc(NC(=O)CCN4C(=O)c5ccccc5C4=O)cc3)sc2c1,73.7,63.9
NC(CCc1ccccc1)c1csc(NC(=O)Nc2ccccc2Oc2ccccc2)n1 (centres undefined),79,93
CC(C)c1nnc(NC(=O)c2c(O)c3cccc4c3n(c2=O)CCC4)s1,43.6,36.5
O=C(Nc1ccc2c(c1)OCCO2)c1ccc2nccnc2c1,53.5,50.4
Cc1ccnc(NC(=S)NC(=O)c2ccco2)c1,65.5,57.7
C#Cc1ccc(NC(=O)C2(C)CCN2C(=O)C2(c3ccccc3)CCCC2)cc1 (centres undefined),91.3,84.6
Cc1ccc(/C=N/NC(=O)c2cc(C)oc2C)cc1,45.1,55
Cc1ccc(NC(=O)CSc2ccc(-c3ccc4c(c3)OCO4)nn2)cc1F,39,44.9
CC[C@H]1CN2CCc3cc(OC)c(OC)cc3C2C[C@@H]1C[C@H]1NCCc2cc(OC)c(OC)cc21 (some centres undefined),70,83.4
Cc1ccc(C(=O)c2no[n+]([O-])c2C(=O)c2ccc(C)cc2)cc1,98,92

Compound,activity [1] [%],activity [2] [%]
COc1ccc(-c2cc3cccc(OC)c3oc2=O)cc1,81.8,80.2
Nc1c(N(C(=O)Nc2ccc(Cl)c(Cl)c2)C2CCCC2)c(=O)[nH]c(=O)n1Cc1ccccc1,46.5,46
CCc1nnc(NC(=O)c2nc(S(=O)(=O)Cc3ccccc3)ncc2Cl)s1,95.4,74.3
CC(C)C(=O)Nc1ccc2nn(-c3ccccc3)nc2c1,52.4,55
CCCCCCCCCCCCCCC[C@@H](O)[C@@H](N)CO,84.5,79.7
CCCCCN=Cc1c(C)[nH]n(-c2nc3ccccc3s2)c1=O,95.5,95.9
CCC(COC)Oc1cc(NCc2ccccc2)c2ncn(C(C)C)c2c1 (centres undefined),-8.03,-13.1
Cc1cc(C)n2nc(C(=O)Nc3ccc4c(c3)OCCO4)nc2n1,45,47.2
CC(=O)c1cccc(NC(=O)CSc2ccc(-c3ccc4c(c3)OCO4)nn2)c1,52.1,50
COc1ccc(NC(=O)c2ccc(OC)cc2)cc1,54.2,42.5
COc1ccc(CCNc2cc(N3CCN(C(=O)c4ccccc4F)CC3)ccc2[N+](=O)[O-])cc1OC,73.7,64.7
Cc1ccc(NC(=S)c2nc3ccccc3s2)cc1,30.7,33.8
O=C(NCCOc1ccccc1)c1cccc2c1C(=O)c1ccc(Cl)cc1S2(=O)=O,35.6,54.2
O=C(NC1CCCCC1)c1n[nH]c2c1CCCCC2,82.1,80.8
OCC1OC(n2ccc3c2ncn2ncnc32)C(O)C1O (centres undefined),93.8,95.3
N#Cc1cccnc1N1CCN(C(=O)c2cccc3c2C(=O)c2ccc(Cl)cc2S3(=O)=O)CC1,98.4,97.4
C#CC(=O)N(c1cc(OC)ccc1OC)C(C(=O)NC1CCCC1)c1cccs1 (centres undefined),98.2,98.5
CCOc1ccc(C(=O)Nc2cc(C)c3c(=O)oc4ccccc4c3n2)cc1,61.2,62.1
Cc1cccc(CS(=O)(=O)c2ncc(Cl)c(C(=O)Nc3nnc(C(C)C)s3)n2)c1,93.5,86.1
CC(C)Cc1ccc(C(C)CC2=CCC(CN(C)C)C2=O)cc1 (centres undefined),86.2,91.8
N/C(=N\OC(=O)COc1ccc(Cl)cc1Cl)c1ccccn1,37,52.3
CC(C)(C)c1ccc(/C=C/C(=O)NC2=NCCS2)cc1,49.7,41.9
CCOc1ccccc1CNC(=O)C1CCN(c2nnc(C)c3c(C)n(-c4ccc(C)cc4)nc23)CC1,48.9,63.5
